Hits are enriched below; roughly 3.3% of the tested compounds scored in any of these assays.
Sm TGR block: inhibitors of Schistosoma mansoni thioredoxin glutathione reductase. Q962Y6. purified TGR, DTNB reduction, TNB absorbance 405 nm. Potency, µM (doses to about 114 µM), for the others: at the top dose activity change, negative = inhibition, hits mostly inhibitors. 3% of 360,000 active. AID 485364; further: potency means the concentration at half of the fitted maximal effect; on the % scale 0 is the no-effect control and ±100 the full control effect; nearly all actives have a fitted effect of over 60% in size
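First, TGR (20 nM dispensed) and NADPH were mixed with compound. Second, a 15 min room-temperature incubation followed. Third, further NADPH and then DTNB were added to start the reaction. Finally, TNB absorbance was monitored kinetically.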
SARS PLpro yeast: inhibitors of SARS-CoV papain-like protease in yeast; AID 485353; 0.19% of 330,000 active; S. cerevisiae expressing SARS-CoV PLpro, growth rescue; Potency, µM (highest dose often 32.9 µM), for inactives: at the top dose activity, positive = growth rescue, hits mostly activators; calls by dose curve; further: potency means the concentration at half of the fitted maximal effect; 0% is about no effect; nearly all actives have a fitted effect of over 55% in size
NS1 function inh: inhibitors of influenza NS1 protein function; 0.4% of 270,000 active; Potency, µM (highest dose often 46.1 µM), for the others: at the highest dose activity, positive = more growth; calls by dose curve; further: potency means the concentration at half of the fitted maximal effect; actives are rising curves; nearly all actives have a fitted effect of over 50% in size
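In this qHTS, NS1 from influenza A is expressed in budding yeast, where it slows growth. Cells are switched from glucose to 2% galactose medium (pH 6.0, -URA), treated with compound, and growth recovery is read at OD600.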
RE007 growth inh: less growth of the S. pombe RE007 Vpr strain | S. pombe RE007 Vpr strain, BacTiter-Glo ATP luminescence, 24 h | Potency, µM (series often up to 92.2 µM), inactives show at the top dose activity change, negative = less growth, hits mostly inhibitors | 0.21% of 360,000 active; active means well fitted falling curve with a large enough effect; inconclusive means small, poorly fitted or top-dose-only effect; inactive means no such curve, though single readings can be large or run the other way; further: potency means the concentration at half of the fitted maximal effect; on the % scale 0 is the no-effect control and ±100 the full control effect; nearly all actives have a fitted effect of over 50% in size
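Fission yeast RE007 carrying one integrated HIV-1 vpr copy, seeded at OD 0.01 in PMG+AL medium with 23 nL pinned compound. Grown 24 h at 30 degrees; viability read by BacTiter-Glo luminescence after 5 min.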
TbPYK inhibitor: T. brucei pyruvate kinase inhibition; Q57TT1; TbPYK enzyme, Kinase-Glo Plus ATP luminescence, 45 min; Potency, µM (top dose mostly 76.8 µM), for the others: at the highest dose activity, negative = inhibition, hits mostly inhibitors; 0.12% of 410,000 active; AID 624173; further: potency means the concentration at half of the fitted maximal effect; on the % scale 0 is the no-effect control and ±100 the full control effect; nearly all actives have a fitted effect of over 50% in size
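In this concentration-response screen, enzyme-free wells defined baseline while DMSO plates tracked drift. Each reaction combined TbPYK, substrate, compound and 130 uM ADP for 45 min at room temperature. Kinase-Glo Plus luminescence gave the signal.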
LmPK inh: blocks Leishmania mexicana pyruvate kinase activity; AID 1721; purified LmPK, Kinase-Glo ATP luminescence, 1 h; Potency, µM (highest dose often 57.5 µM), for inactives: top-dose activity change, negative = inhibition, usual class: inhibitors; Q27686; 0.37% of 290,000 active; further: potency means the concentration at half of the fitted maximal effect; on the % scale 0 is the no-effect control and ±100 the full control effect
Target sequence (Q27686 whole entry, looked up): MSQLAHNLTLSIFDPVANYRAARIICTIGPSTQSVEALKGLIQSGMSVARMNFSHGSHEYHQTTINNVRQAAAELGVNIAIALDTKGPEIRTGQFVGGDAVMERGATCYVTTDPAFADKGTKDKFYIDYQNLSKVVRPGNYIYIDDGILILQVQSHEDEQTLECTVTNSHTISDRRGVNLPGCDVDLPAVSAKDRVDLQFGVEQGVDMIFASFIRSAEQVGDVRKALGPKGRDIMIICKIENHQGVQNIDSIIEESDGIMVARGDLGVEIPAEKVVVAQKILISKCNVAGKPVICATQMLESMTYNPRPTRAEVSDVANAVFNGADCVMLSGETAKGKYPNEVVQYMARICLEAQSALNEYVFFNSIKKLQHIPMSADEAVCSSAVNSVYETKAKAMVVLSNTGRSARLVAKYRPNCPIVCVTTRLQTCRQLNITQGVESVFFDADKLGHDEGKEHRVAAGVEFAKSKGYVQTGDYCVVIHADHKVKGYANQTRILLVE
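0.1 nM LmPK, 0.5 mM PEP, 0.1 mM ADP; 50 mM imidazole pH 7.2, 7 mM MgCl2, 50 mM KCl; 1 h RT. Kinase-Glo luminescence readout, normalized to no-enzyme (full inhibition) and uninhibited wells.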
Flu NS1 inh: validation of influenza NS1 protein function inhibitors | shares compounds with NS1 function inh | 1,400 tested, under 10 active | activity change, negative = inhibition, % at 32.9 µM | influenza NS1 function cell assay, 15-point titration; calls by dose curve; further: 0% is about no effect
Flu PR8 replic: influenza virus titer reduction, NS1 project; shares compounds with NS1 function inh; MDCK infected influenza A/PR/8/34, virus titer TCID50; hits give low values; virus titer (log TCID50), log10 TCID50 at 5 µM; 30% of 95 active; call rule not given here
* hit, by the source's call; ? = inconclusive; / = not tested or not shown; [ ] = remark or other dose. Unless noted, the call rests on the fitted dose curve; in most records, active means well fitted curve in the direction sought with a large enough effect; inconclusive means small, poorly fitted or top-dose-only effect, or another doubt; inactive means no such curve, though single readings can be large; an effect the other way counts as inactive or inconclusive.

SMILES	Sm TGR block	SARS PLpro yeast	NS1 function inh	RE007 growth inh	TbPYK inhibitor	LmPK inh	Flu NS1 inh	others
Cc1ccc(N2C(=O)CC(N(O)C3CC(=O)N(c4ccc(C)cc4)C3=O)C2=O)cc1 (configuration not stated)	1%	-5%	20µM*	4%	-5%	6%	?
O=c1[nH][nH]c2cc(=O)n(-c3cccc(C(F)(F)F)c3)nc12	-12%	0%	/	-4%	-10%	-11%	/
CCCOc1ccc(C(=O)N2CCN(c3ccc(N)cc3Cl)CC2)cc1	2%	-4%	11µM*	8%	1%	1%	-23
O=S(=O)(Nc1ncnc2c1oc1ccccc12)c1ccc(Cl)s1	?	11%	1.1µM*	16%	-1%	1%	-1
CN1CCN(CCCBr)CC1	/	/	2%	/	/	/	/
CCOc1ccc(C2=Nc3ccccc3C(c3ccc(N4CCOCC4)cc3)=NN2)cc1	-13%	-9%	?	-2%	2%	-5%	19	Flu PR8 replic=7.5*
Cc1ccc2nc(SCc3nc(-c4ccc(Cl)cc4)no3)[nH]c2c1	9%	/	/	/	4%	/	/
COc1ccc2c(c1)NC(c1ccc(OCC(C)C)cc1)=NC(c1ccncc1)=N2	-8%	/	/	/	2%	/	/
CCOC(=O)c1ccc(NC(=O)CSc2nc(C)cc(=O)[nH]2)cc1	-20%	-5%	?	-8%	1%	14%	-10	Flu PR8 replic=8
c1cc(N2CCCC2)ccc1C(c1nnnn1C1CCCCC1)N1CCOCC1 (configuration not stated)	?	0%	11µM*	14%	-6%	0%	5
CCOC(=O)c1ccc(S(=O)(=O)NCC(c2ccc(N(C)C)cc2)c2c[nH]c3ccccc23)cc1 (configuration not stated)	1%	-19%	8.9µM*	-17%	-18%	5%	?
CCOc1cc(CNC(=O)c2ccc(Cn3c(=O)c4cccn4c4cccnc43)cc2)ccc1OC	3%	/	/	/	1%	/	/
Oc1ccccc1Nc1ccccn1	0%	-3%	?	11%	5%	-1%	1
O=C(O)c1cccc(CN2C(=O)CSC2=O)c1	12%	4%	22µM*	15%	2%	7%	-9
CCc1ccccc1NC(=O)CN1C(=O)C2CCCN2c2ccc(S(=O)(=O)N(CC)CC)cc21 (configuration not stated)	-21%	/	/	/	-6%	/	/
Cc1ccc(C(O)Cn2cc([N+](=O)[O-])nc2C)cc1 (configuration not stated)	0%	0%	?	0%	1%	6%	8
c1ccc2c[n+](Cc3ccnc4ccccc34)ccc2c1	/	/	0%	/	/	/	/
COc1ccc(-c2cn(-c3ccc(C)cc3)c(S(=O)(=O)CC(=O)Nc3ccccc3)n2)cc1	-15%	/	/	/	-3%	/	/
Cc1cc(OCC(=O)Nc2c(C(=O)c3ccccc3)oc3ccccc23)cc(C)c1Cl	10%	/	/	/	4%	/	/
CCOC(=O)c1cc(-c2ccc(OC)cc2)n(CCC(=O)NCc2ccccc2OC)c1C	-6%	/	/	/	-3%	/	/
CC(C)=CC(=O)OCC(=O)Nc1ccc(F)cc1Cl	14%[11.4 µM]	1%	-6%	-7%	3%	2%	/
Cc1ccc(S(=O)(=O)N(CC(=O)N2CCc3ccccc3C2)c2ccc(C)c(C)c2)cc1	3%	/	/	/	-5%	/	/
CCCCN(C)C(=O)C1CCCN(c2ncnc3onc(-c4ccc(F)cc4)c23)C1 (configuration not stated)	0%	/	/	/	1%	/	/
CC(C)CCSc1nc2c(c(=O)[nH]c(=O)n2C)n1CCCc1ccccc1	-5%	-3%	?	9%	-3%	0%	-29
COc1ccc(/C=N/Nc2nonc2N)c(OC)c1	3%	0%	/	-4%	-2%	2%	/
SMILES	Sm TGR block	SARS PLpro yeast	NS1 function inh	RE007 growth inh	TbPYK inhibitor	LmPK inh	Flu NS1 inh	others
CCOC(=O)c1ccc(NC(=O)CSc2nc(-c3ccc(F)cc3)cc(C(F)(F)F)c2C#N)cc1	4%	/	/	/	-4%	/	/
CCOC(=O)C1CCN(c2c(NCc3ccc(C(=O)O)cc3)c(=O)c2=O)CC1	/	/	-4%	/	/	/	/
COc1cccc(OC)c1C(=O)Nc1nc(-c2ccccc2)cs1	1%	6%	13µM*	-20%	-6%	7%	-16
COc1ccc(S(=O)(=O)N(CCc2ccccc2)CC(=O)Nc2cccc(OC)c2)cc1	2%	/	/	/	6%	/	/
CCOc1cc2[nH]c(=O)n(CC3CCC(C(=O)NCCCOC)CC3)c(=O)c2cc1OCC (configuration not stated)	-17%	4%	8.9µM*	-11%	5%	3%	9
CC(C)CSC1=NSC2=NC(=O)/C(=C\c3coc4ccccc4c3=O)C(=N)N12	-32%	-13%	/	-1%	-7%	4%	/
CCCCNC(=O)CSc1nc2n[nH]c(C)c2c(=N)n1-c1ccccc1CC	10%	/	/	/	-8%	/	/
CCCn1c(C)nc2c(c1=O)c1nc3ccccc3nc1n2CCC1=CCCCC1	-21%	5%	2µM*	4%	1%	-6%	?
O=C1CCC(C(=O)N2CCC(O)CC2)CN1CCc1ccc(Cl)cc1 (configuration not stated)	-20%	-1%	6%	-6%	0%	-6%	/
COC(=O)C1=C(C)N2C(=O)CSC2=NC1c1ccc2c(c1)OCO2 (configuration not stated)	0%	-7%	13µM*	22%	-4%	-1%	31
C#CCOc1ccc(/C=C2/C(=O)NN(c3ccc(F)cc3)C2=O)cc1OC	-1%	4%	3.5µM*	-5%	-8%	-2%	37
CCOC(=O)[C@H](CCc1ccccc1)NC(C)C(=O)N1CC2(CC1C(=O)O)SCCS2 (some centres not stated)	/	/	/	/	0%	/	/
CN(C)c1ccc(/C=N/NC(=O)c2ccc(CN3C(=O)c4cccc5cccc3c45)cc2)cc1	5%	27%	4.5µM*	/	/	9%	5
